Source: PubChem BioAssay (Tox21)
Unmarked numbers belong to inactive results. Records with an inconclusive call do not appear. Where a call stands in place of a potency, no number is given. The source made the active and inactive calls. Unless noted, the call rests on the fitted dose curve. Peptide text beside a SMILES is read from it.

Legend:
[1] = Nuclear factor erythroid 2-related factor 2/antioxidant responsive element (Nrf2/ARE) small molecule agonists: qHTS cell viability counter screen in human keratinocytes (AID 1919968; active means well fitted curve in the direction sought with a large enough effect in the repeat runs; an effect the other way counts as inactive or inconclusive; further: nearly all actives have a fitted effect of over 55% in size)
Outline: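 Parallel cytotoxicity read: KeratinoSens HaCaT cells, compound treatment 23 h, viability by CellTiter-Fluor fluorescence 1 h post-reagent.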

[2] = Nuclear factor erythroid 2-related factor 2/antioxidant responsive element (Nrf2/ARE) small molecule agonists: luciferase reporter gene qHTS assay in human keratinocytes (AID 1919969); further: nearly all actives have a fitted effect of over 35% in size; further: potency means the concentration at half of the fitted maximal effect
[3] = target: Gonadotropin-releasing hormone receptor (Homo sapiens) (UniProt P30968); assay: Human gonadotropin-releasing hormone receptor (GnRHR) small molecule agonists, calcium flux assay in GnRHR-HEK293 cells (AID 1920063); further: nearly all actives have a fitted effect of over 35% in size
Sequence of Gonadotropin-releasing hormone receptor (Homo sapiens) (P30968 whole entry, looked up): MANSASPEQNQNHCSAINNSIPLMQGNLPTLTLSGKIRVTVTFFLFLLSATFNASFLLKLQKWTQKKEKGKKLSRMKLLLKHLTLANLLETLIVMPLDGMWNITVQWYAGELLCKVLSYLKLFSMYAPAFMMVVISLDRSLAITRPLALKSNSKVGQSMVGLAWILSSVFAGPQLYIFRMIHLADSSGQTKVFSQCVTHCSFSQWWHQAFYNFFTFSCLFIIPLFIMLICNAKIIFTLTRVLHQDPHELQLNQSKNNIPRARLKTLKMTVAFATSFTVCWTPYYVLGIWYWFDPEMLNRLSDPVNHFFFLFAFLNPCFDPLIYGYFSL
Outline: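 Calcium flux, agonist mode, human GnRHR stably integrated in HEK293; dye 1 h at 37 C before compound; Ex/Em=480/540 kinetic read, 3 min; 15 concentrations, triplicate.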

[4] = target: KiSS-1 receptor (Homo sapiens) (UniProt Q969F8); assay: Human kisspeptin (KISS1R) small molecule agonists, calcium flux assay in KISS1R-HEK293 cells (AID 1920064; active means well fitted curve in the direction sought with a large enough effect in the repeat runs; an effect the other way counts as inactive or inconclusive)
Sequence of KiSS-1 receptor (Homo sapiens) (Q969F8 whole entry, looked up): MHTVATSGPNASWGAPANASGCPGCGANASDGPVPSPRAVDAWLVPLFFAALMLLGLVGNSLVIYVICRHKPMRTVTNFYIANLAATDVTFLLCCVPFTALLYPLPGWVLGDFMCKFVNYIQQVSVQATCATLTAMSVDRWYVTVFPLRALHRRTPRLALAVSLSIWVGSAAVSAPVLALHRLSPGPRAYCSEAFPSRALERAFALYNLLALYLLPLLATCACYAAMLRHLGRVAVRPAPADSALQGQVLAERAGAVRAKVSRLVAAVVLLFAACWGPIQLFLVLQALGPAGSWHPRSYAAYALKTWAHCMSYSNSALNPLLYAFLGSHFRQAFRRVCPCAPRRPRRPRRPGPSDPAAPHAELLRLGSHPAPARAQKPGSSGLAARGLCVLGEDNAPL
Outline: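 Triplicate 15-concentration series were applied to dye-loaded human KISS1R HEK293 cells, and agonist-evoked calcium fluorescence was captured for 3 min.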

[5] = G protein-coupled receptor (GPCR) small molecule agonists, calcium flux assay: HEK293 wild type cell line counter screen (AID 1920065)
Outline: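 Non-specific calcium responders were flagged by adding DMSO-dissolved compounds to dye-loaded cells and reading 480/540 nm fluorescence each second for 3 min; ATP served as positive control.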

[6] = p53 small molecule agonists, cell-based qHTS assay with human liver microsomes (AID 1963577);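 further: p53 response element beta-lactamase reporter cells with liver microsomes plus NADPH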
Outline: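 p53RE-bla cells; 5 h settle, 37 C/5% CO2; cpd + HLM 0.5 mg/mL + NADPH 0.5 mg/mL (final); 16 h 37 C; LiveBLAzer 2 h RT dark; fluorescence readout.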

[7] = p53 small molecule agonists, cell-based qHTS assay with rat liver microsomes (AID 1963578)
Outline: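 Rat liver microsome activation: microsomes 0.5 mg/mL, NADPH 0.5 mg/mL final; p53RE-bla cells, 16 h 37 C; LiveBLAzer readout, 2 h RT dark.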

[8] = p53 small molecule agonists, cell-based qHTS assay with human liver microsomes: qHTS cell viability counter screen (AID 1963579); further: nearly all actives have a fitted effect of over 45% in size
Outline: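 Luminescent CellTiter-Glo read-out, 30 min at room temperature, gauged cytotoxicity in p53RE-bla cells exposed 16 h at 37 C to DMSO-dissolved compounds with metabolic activation by human liver microsomes and NADPH, each 0.5 mg/mL final.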

[9] = p53 small molecule agonists, cell-based qHTS assay with rat liver microsomes: qHTS cell viability counter screen (AID 1963580); further: nearly all actives have a fitted effect of over 45% in size
Outline: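 Cytotoxicity counter screen: intracellular ATP measured by CellTiter-Glo luminescence in the same wells as the beta-lactamase reporter read, on HCT-116 p53RE-bla cells exposed 16 h at 37 C to compounds with rat liver microsomes and NADPH, each 0.5 mg/mL final.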

[10] = p53 small molecule agonists, cell-based qHTS assay (AID 1963582; active means well fitted activation curve with a large enough effect in the signal ratio in the repeat runs, not every such curve was filed as active; the % refers to the signal ratio)
Outline: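 Beta-lactamase reporter cells (p53RE-bla) treated with compounds for 16 h at 37 C; FRET substrate, 2 h, room temperature; fluorescence intensity.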

[11] = target: 5-hydroxytryptamine receptor 2A (Homo sapiens) (UniProt P28223); assay: 5-hydroxytryptamine receptor 2A (HTR2A) small molecule antagonists, cell-based qHTS assay (AID 1963586); further: nearly all actives have a fitted effect of over 45% in size
Sequence of 5-hydroxytryptamine receptor 2A (Homo sapiens) (P28223 whole entry, looked up): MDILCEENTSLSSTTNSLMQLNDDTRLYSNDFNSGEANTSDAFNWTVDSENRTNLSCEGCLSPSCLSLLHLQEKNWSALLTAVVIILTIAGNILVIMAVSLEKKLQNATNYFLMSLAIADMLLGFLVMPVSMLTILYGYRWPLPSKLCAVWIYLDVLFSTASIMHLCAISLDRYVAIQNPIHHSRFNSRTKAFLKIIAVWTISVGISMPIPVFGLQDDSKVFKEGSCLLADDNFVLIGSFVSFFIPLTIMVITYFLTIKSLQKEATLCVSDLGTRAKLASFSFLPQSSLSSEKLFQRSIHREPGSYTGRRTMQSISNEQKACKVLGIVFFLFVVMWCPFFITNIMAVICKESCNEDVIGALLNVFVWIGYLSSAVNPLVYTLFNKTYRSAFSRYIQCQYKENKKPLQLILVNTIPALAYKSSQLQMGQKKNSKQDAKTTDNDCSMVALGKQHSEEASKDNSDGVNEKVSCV
Outline: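 CHO cells stably expressing human HTR2A were plated for 18 h at 37 C, then loaded with calcium dye for 1 h. Compounds were preincubated 5 min at room temperature before DOI (4 nM solution) was added. Kinetic fluorescence was read for 3 min.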

[12] = target: 5-hydroxytryptamine receptor 2A (Homo sapiens) (UniProt P28223); assay: 5-hydroxytryptamine receptor 2A (HTR2A) small molecule agonists, cell-based qHTS assay (AID 1963587); further: nearly all actives have a fitted effect of over 30% in size
Outline: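 CHO cells stably expressing human HTR2A, plated 18 h, loaded with calcium dye 1 h at 37 C. Agonist mode: compounds added and intracellular calcium fluorescence recorded kinetically for 2 min at 1 sec intervals.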

[13] = target: Muscarinic acetylcholine receptor M1 (Homo sapiens) (UniProt P11229); assay: Cholinergic receptor muscarinic 1 (CHRM1) small molecule antagonists, cell-based qHTS assay (AID 1963588); further: nearly all actives have a fitted effect of over 40% in size
Sequence of Muscarinic acetylcholine receptor M1 (Homo sapiens) (P11229 whole entry, looked up): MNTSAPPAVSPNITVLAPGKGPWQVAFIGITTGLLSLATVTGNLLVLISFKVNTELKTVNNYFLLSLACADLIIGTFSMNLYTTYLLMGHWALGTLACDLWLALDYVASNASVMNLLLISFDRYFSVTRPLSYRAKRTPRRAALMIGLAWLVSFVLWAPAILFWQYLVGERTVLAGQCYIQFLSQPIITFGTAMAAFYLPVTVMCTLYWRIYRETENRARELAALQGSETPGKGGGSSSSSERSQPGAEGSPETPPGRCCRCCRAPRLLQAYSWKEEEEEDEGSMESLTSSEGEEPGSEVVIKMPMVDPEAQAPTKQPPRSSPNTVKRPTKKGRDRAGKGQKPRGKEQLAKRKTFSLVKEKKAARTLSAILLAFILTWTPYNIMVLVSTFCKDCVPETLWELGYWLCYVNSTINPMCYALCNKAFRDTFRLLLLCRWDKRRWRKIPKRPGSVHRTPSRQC
Outline: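 Compounds were tested at 15 concentrations in three independent runs. Dye-loaded CHRM1-CHO cells were exposed 5 min at room temperature before stimulation by acetylcholine added at 50nM. Intracellular calcium was read kinetically on FDSS for 3 min.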

[14] = target: Muscarinic acetylcholine receptor M1 (Homo sapiens) (UniProt P11229); assay: Cholinergic receptor muscarinic 1 (CHRM1) small molecule agonists, cell-based qHTS assay (AID 1963589); further: nearly all actives have a fitted effect of over 35% in size
Outline: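 qHTS, 15-point titration, 3 independent runs: compounds pin-transferred onto dye-loaded CHRM1-CHO cells (human M1), calcium fluorescence followed every second to detect agonism.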

[15] = cAMP Responsive Elements (CRE) small molecule agonists, cell-based qHTS assay (AID 1963590)
Outline: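 Quantitative HTS for CRE agonists: HEK 293T CRE-bla cells, overnight plating, 3 h compound incubation at 37 C/5% CO2, then 2 h room-temperature LiveBLAzer B/G FRET substrate loading.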

[16] = cAMP Responsive Elements (CRE) small molecule antagonists, cell-based qHTS assay (AID 1963591; active means well fitted inhibition curve with a large enough effect in the signal ratio in the repeat runs, not every such curve was filed as active; the % refers to the signal ratio)
Outline: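 Fluorescence intensity from cleaved LiveBLAzer B/G substrate (2 h, room temperature) quantified CRE-bla activity in HEK 293T cells exposed 3 h to compound with 0.25 uM final NKH477.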

[17] = target: Beta-2 adrenergic receptor (Homo sapiens) (UniProt P07550); assay: Adrenergic beta2 receptor (ADRB2) small molecule antagonists, cell-based qHTS assay (AID 1963592); further: series mostly up to about 92 µM; nearly all actives have a fitted effect of over 50% in size
Sequence of Beta-2 adrenergic receptor (Homo sapiens) (P07550 whole entry, looked up): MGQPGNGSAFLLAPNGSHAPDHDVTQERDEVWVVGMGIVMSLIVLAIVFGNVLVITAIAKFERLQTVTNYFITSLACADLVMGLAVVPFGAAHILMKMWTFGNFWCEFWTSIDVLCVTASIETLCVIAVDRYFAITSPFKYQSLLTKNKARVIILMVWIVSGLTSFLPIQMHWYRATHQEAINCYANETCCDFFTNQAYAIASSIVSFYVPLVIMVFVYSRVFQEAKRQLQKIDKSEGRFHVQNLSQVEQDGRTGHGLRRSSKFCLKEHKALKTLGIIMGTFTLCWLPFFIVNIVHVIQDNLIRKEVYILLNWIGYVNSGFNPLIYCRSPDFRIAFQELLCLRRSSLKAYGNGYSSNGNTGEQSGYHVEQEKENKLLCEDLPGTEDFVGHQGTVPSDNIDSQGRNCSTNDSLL
Outline: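 Assay format: CHO-ADRB2 cells, 18-20hr seeding at 37C/5% CO2, then compound plus 1nM isoproterenol agonist mix for 0.5hr RT. Homogeneous time-resolved fluorescence cAMP detection after 1hr, expressed as 665/615 nm ratio.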

[18] = target: D(2) dopamine receptor (Homo sapiens) (UniProt P14416); assay: Dopamine D2 receptor (DRD2) small molecule agonists, cell-based qHTS assay (AID 1963594); further: nearly all actives have a fitted effect of over 35% in size
Sequence of D(2) dopamine receptor (Homo sapiens) (P14416 whole entry, looked up): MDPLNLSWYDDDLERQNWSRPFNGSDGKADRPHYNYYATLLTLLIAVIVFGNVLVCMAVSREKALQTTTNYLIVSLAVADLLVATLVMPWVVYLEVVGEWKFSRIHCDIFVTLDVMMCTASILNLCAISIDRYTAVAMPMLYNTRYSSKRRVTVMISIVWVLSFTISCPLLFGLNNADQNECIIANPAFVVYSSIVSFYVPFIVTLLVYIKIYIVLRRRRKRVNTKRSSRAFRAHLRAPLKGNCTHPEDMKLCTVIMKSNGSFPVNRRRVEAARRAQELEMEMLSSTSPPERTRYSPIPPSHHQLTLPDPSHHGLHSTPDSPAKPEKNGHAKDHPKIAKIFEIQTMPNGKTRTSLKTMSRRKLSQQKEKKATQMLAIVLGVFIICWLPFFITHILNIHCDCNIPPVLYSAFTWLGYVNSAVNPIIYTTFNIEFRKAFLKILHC
Outline: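 HEK293 cells stably expressing human DRD2, pre-treated with PDE inhibitor Ro20-1724 (0.1 mM final) and compound 10 min at room temperature, then stimulated with NKH477 (200nM […]) for 30 min. cAMP read by HTRF (665/620 nm).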

[19] = target: D(2) dopamine receptor (Homo sapiens) (UniProt P14416); assay: Dopamine D2 receptor (DRD2) small molecule antagonists, cell-based qHTS assay (AID 1963595; active means well fitted inhibition curve with a large enough effect in the signal ratio in the repeat runs, with a control signal flat; the % refers to the signal ratio)
Outline: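 Antagonist mode in DRD2-HEK293 cells: after compound addition with 0.1 mM Ro20-1724, cells received quinpirole (12 nM) and NKH477 (200 nM) for 30 min at room temperature; HTRF cAMP read after 1 h detection.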

[20] = p53 small molecule agonists, cell-based qHTS assay: qHTS cell viability counter screen (AID 1963581); further: nearly all actives have a fitted effect of over 45% in size
Outline: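 Multiplexed with the reporter read, a CellTiter-Glo step (30 min, room temperature) gauges ATP-based viability of HCT-116 p53RE-bla cells after 16 h compound incubation at 37 C.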

Row | Structure (SMILES) | Potency [1] | Potency [2] | Potency [3] | outcome [4] | outcome [5] | Potency [6] | Potency [7] | Potency [8] | Potency [9] | Potency [10] | Potency [11] | Potency [12] | Potency [13] | Potency [14] | Potency [15] | Potency [16] | Potency [17] | Potency [18] | Potency [19] | Potency [20]
1 | NS(=O)(=O)c1cc(C(=O)O)cc(N2CCCC2)c1Oc1ccccc1 | inactive | inactive | inactive | inactive | inactive | inactive | inactive | inactive | inactive | inactive | inactive | inactive | inactive | inactive | inactive | inactive | inactive | inactive | inactive | –
2 | Nc1ccc(Oc2cccc(Oc3ccc(N)cc3)c2)cc1 | inactive | inactive | inactive | inactive | inactive | inactive | inactive | inactive | inactive | – | – | – | inactive | inactive | inactive | – | inactive | inactive | inactive | inactive
3 | CCC1CCC(CCC(=O)O)C1 (stereo not given) | inactive | inactive | inactive | inactive | inactive | inactive | inactive | inactive | inactive | – | – | inactive | inactive | inactive | – | inactive | inactive | inactive | inactive | inactive
4 | C=C1CC[C@H](O)C/C1=C\C=C1/CCC[C@]2(C)[C@@H]([C@H](C)CCCC(C)C)CC[C@@H]12 | inactive | 21.5 µM (active) | inactive | inactive | inactive | inactive | inactive | inactive | inactive | – | – | – | – | – | – | inactive | inactive | inactive | inactive | inactive
5 | CCCCCCCCOS(=O)(=O)O | inactive | inactive | inactive | inactive | inactive | inactive | inactive | inactive | inactive | inactive | inactive | inactive | inactive | inactive | inactive | inactive | inactive | inactive | – | –
6 | CC(=O)N[C@@H](CO)C(=O)N[C@@H](CC(=O)O)C(=O)N[C@@H](CCCCN)C(=O)N1CCC[C@H]1C(=O)O (Ac-SDKP-OH) | inactive | inactive | inactive | inactive | inactive | inactive | inactive | inactive | inactive | – | – | – | – | – | inactive | inactive | inactive | – | inactive | inactive
7 | Brc1ccccn1 | inactive | inactive | inactive | inactive | inactive | inactive | inactive | inactive | inactive | inactive | inactive | inactive | inactive | inactive | inactive | inactive | inactive | inactive | inactive | –
8 | O=C(O)Cc1ccc(-c2ccccc2)cc1 | inactive | inactive | inactive | inactive | inactive | inactive | inactive | inactive | inactive | – | – | – | – | – | – | – | inactive | inactive | inactive | inactive
